In ChEMBL document CHEMBL1201862, “PubChem BioAssay data set” (2004):
Among all 360,000 compounds or so, about 11,000 (3.1%) were called active. Another 4% or so got no clear call; they are omitted. The rule behind the calls is not given here. The entries come from a sample that favours actives as a whole.

Molecular target: Thioredoxin glutathione reductase (Schistosoma mansoni) (UniProt Q962Y6)
Assay: qHTS Assay for the Inhibitors of Schistosoma Mansoni Peroxiredoxins. [Related pubchem assays: 1011 (Confirmation Concentration-Response Assay for Inhibitors of the Schistosoma mansoni Redox Cascade ), 448 (Schistosoma Mansoni Peroxiredoxins (Prx2) and thioredoxin glutathione reductase (TGR) coupled assay)]
Format: functional

SMILES | Potency
CC(=O)N1CCc2cc(S(=O)(=O)Nc3ccc(C)cc3)ccc21 | 316 µM (active)
Cl.N[C@@H](CCC(=O)O)C(=O)O | 5.01 µM (active)
Nc1c2c(nn1-c1ccc(C(=O)O)cc1)CNC2 | inactive
Cc1ccc(CNC(=O)C(=O)NCC2OCCN2S(=O)(=O)c2ccc3c(c2)OCCO3)cc1 (stereo unspecified) | 631 µM (active)
Cc1c(C(=O)N2CCCCC2)c(S(=O)(=O)NCCc2ccc(Cl)cc2)c(C)n1C | inactive
Cc1ccc(CNC(=O)C(NS(=O)(=O)c2cccc3nsnc23)C(C)C)cc1 (stereo unspecified) | inactive
